Reference: ChEMBL document CHEMBL4513216, “Probing the Open Global Health Chemical Diversity Library for Multistage-Active Starting Points for Next-Generation Antimalarials” (ACS Infect Dis, 2020)
In all, about 65,000 compounds went through this assay and about 2,100 (3.2%) showed an effect of 50% or more. The median lay at about -52%. For the sample, strong results were picked, then their nearest neighbours and some compounds at random.

What follows are molecules tested on Plasmodium falciparum (assay: Screen against P. falciparum Asexual Blood Stage (ABS), at 5uM). Settings: tested at 5 uM.
Assay type: functional, Dd2
With `Cc1oc(C)c(C(=O)NCc2cccnc2N(C)C)c1C` the INHIBITION was -69.8%.
With `CN(C)C(=O)NC[C@@H]1OC[C@H]2CN(Cc3cccc(F)c3)CC[C@H]21` the INHIBITION was -66.7%.
For `Cc1cc(C)n(CC(C)NC(=O)NCc2c(C)cc(C)[nH]c2=O)n1` (stereo not given), the INHIBITION was -51.8%.
For `Cc1ccccc1CN1CCC2(COCc3cnc(N(C)C)nc32)C1` (stereo not given), the INHIBITION was 54%.
With `Cc1ccc(CN2CCS(=O)(=O)C(C)(C)C2)cc1C` the INHIBITION was -98.2%.
In the case of `CCc1cc(N2CCC3(CCCNC3=O)C2)nc(N2CCOCC2)n1` (stereo not given), the INHIBITION is reported as -56.1%.
In the case of `Fc1ccc(CN2CCC3(CC2)CCN(c2ncccn2)CC3)cc1`, the INHIBITION is reported as 55%.
For `COCCCNC(=O)CN(C)C(C)c1nc(C(C)C)no1` (stereo not given), the INHIBITION was -119%.
`CN(C)CCN1CCO[C@H]2CCN(C(=O)c3cccs3)CC[C@@H]21` was tested, and the INHIBITION was -47.1%.
`Cc1cnc(C(=O)N2CCC3(CCN3Cc3ccc(F)cc3)C2)cn1` (stereo not given) showed an INHIBITION of -60.5%.
Work on `CCN(CC)S(=O)(=O)N(Cc1ccccn1)Cc1ccccc1C` yielded an INHIBITION of -6.79%.
With `CC(C)c1nnc2n1CCN(C(=O)c1cc(Cl)c[nH]1)C2` the INHIBITION was 5.02%.
Work on `Fc1ccc(NC2CCCN(Cc3ccncc3)C2)cc1` (stereo not given) yielded an INHIBITION of -65.4%.
In the case of `c1ccc(CCNc2cccc(C3CCCNC3)n2)cc1` (stereo not given), the INHIBITION is reported as 66.8%.
`CCc1nc(CNc2cc(C)nc(-c3cccnc3)n2)cs1` was tested, and the INHIBITION was -19.9%.
In the case of `O=C(Cc1ccccc1)N1CCC(c2nnc(-c3ccccn3)o2)CC1`, the INHIBITION is reported as 2.71%.
With `CN(Cc1ccccc1)CC1CC2(CO1)CN(Cc1cnn(C)c1)C2` (stereo not given) the INHIBITION was 52.1%.
Work on `Cc1ccc2c(c1)C(NCc1nnc3n1CCCCC3)CCCO2` (stereo not given) yielded an INHIBITION of -74.6%.
For `COc1cc(OC)cc(C(=O)NCC(c2cccn2C)N2CCCC2)c1` (stereo not given), the INHIBITION was 55.5%.
Molecule `O=C(C(CNCc1cccnc1)c1ccccc1)N1CCOCC1` (stereo not given) has an INHIBITION of -52.2%.
`COCC(=O)N1Cc2ccnn2CC(COCCN(C)C)C1` (stereo not given) showed an INHIBITION of -13.6%.
`CCN1CCCC(O)(CN(C)Cc2ccc(C)o2)C1` (stereo not given) showed an INHIBITION of 20.1%.
For `COc1nccc(N2CC[C@@H](N3CCC(O)CC3)[C@H](O)C2)c1C#N`, the INHIBITION was -75.9%.
`CN1CCCC1CNC(=O)CCCOCc1ccccc1` (stereo not given) gave an INHIBITION of -46.6%.
`O=C(C1CC1)N1C[C@H]2CCCN(S(=O)(=O)c3ccc4c(c3)CCC4)[C@H]2C1` was tested, and the INHIBITION was -49.4%.
In the case of `Cc1oc(-c2cccc(F)c2F)nc1CN(C)CCO`, the INHIBITION is reported as -82.7%.
`Fc1ccc(CN2CCCC(Cn3cncn3)C2)c2ncccc12` (stereo not given) was tested, and the INHIBITION was -1.08%.
Molecule `CN(C)CCNC(=O)CCC1CCN(C(=O)c2ccc(Cl)cc2O)CC1` has an INHIBITION of -57.2%.
`OCCN1CCN(Cc2cnc3c(-c4ccccc4)cnn3c2)CC1` gave an INHIBITION of 20.3%.
In the case of `CC(Cn1cccn1)NCc1ccc(OCc2ccncc2)cc1` (stereo not given), the INHIBITION is reported as -96.3%.
Work on `Cc1nc(C)n(CC2CCCN2CCCOc2ccc(C#N)cc2)n1` (stereo not given) yielded an INHIBITION of -33.2%.
Molecule `CC(C)N1[C@H](CN2CCCC2)C[C@@H]2CN(Cc3cnn(C)c3)CC[C@@H]21` has an INHIBITION of -20.1%.
With `CC(=O)c1cccc(OCC(=O)NS(=O)(=O)c2ccc(Br)s2)c1` the INHIBITION was -85.3%.
With `CC(C)CC(=O)N(C)Cc1nc(C(F)(F)F)cs1` the INHIBITION was -49.5%.
Molecule `c1cncc(-c2noc(CNCC3CCCN3c3cccnn3)n2)c1` (stereo not given) has an INHIBITION of -92.3%.
Molecule `CC(C)c1cc(C(=O)NCCc2nc(-c3cccnc3)n[nH]2)[nH]n1` has an INHIBITION of 14.9%.
`CCn1cc(NC(=O)CN2CCC(Oc3ccc(F)cc3)CC2)c(C)n1` showed an INHIBITION of -33.8%.
In the case of `CN(Cc1ccccc1)C(=O)CSc1ccc2c(c1)OCCO2`, the INHIBITION is reported as -122%.
`CCCc1cc(NCCN2CCNC2=O)n2nccc2n1` was tested, and the INHIBITION was -34.9%.
`Cc1cn2c(n1)CCC(NC(=O)CCCOCc1ccccc1)C2` (stereo not given) gave an INHIBITION of -45.8%.
`Cc1cc(N2CCCC(O)(CN(C)C)CC2)nc(-c2ccccc2)n1` (stereo not given) showed an INHIBITION of 57.4%.
For `O=C(C1=COCCO1)N1CC(Oc2nc3c(C(F)(F)F)cccc3s2)C1`, the INHIBITION was -41.7%.
Molecule `c1ccc(-c2noc(CCNC3CCOC4(CCOCC4)C3)n2)nc1` (stereo not given) has an INHIBITION of -80.1%.
For `CCNC(=O)C1(Cc2ccc(-c3ccccc3)cc2)CCCNC1` (stereo not given), the INHIBITION was 27.7%.
`Cc1nn(C)c(C)c1-c1cc(-c2cc(CC(=O)O)cs2)nc(N)c1C#N` gave an INHIBITION of -66.5%.
`CS(=O)(=O)NC(=O)c1ccn(-c2ccccc2Cl)n1` was tested, and the INHIBITION was -38.1%.
With `CC(C)CN1C(=O)C[C@@H]2[C@@H]1CCN2Cc1cccc(C#N)c1` the INHIBITION was -105%.
`Cc1cc(-c2cnc(NC3CCCCC3)nc2-c2ccco2)on1` showed an INHIBITION of -49.1%.
In the case of `CCn1c(C)cc(C(=O)N2CCC(NC(=O)c3ccc(C)o3)CC2)c1C`, the INHIBITION is reported as -31.2%.
Work on `CCn1ccnc1CN1CCCN(C(=O)c2ccnc(C)n2)CC1` yielded an INHIBITION of -61.7%.
Molecule `O=c1cc(-c2cc(O)cc(CCC3CCCCN3)c2)cc[nH]1` (stereo not given) has an INHIBITION of 0.568%.
`Cc1cnc(N2CCn3c(CN4CCOCC4)nnc3C2)nc1` showed an INHIBITION of -56.3%.
With `CCn1cc(CN2CCCC(c3[nH]ncc3-c3ccc(F)cc3)C2)cn1` (stereo not given) the INHIBITION was 60.9%.
`Cc1csc(NC(=O)CN2CCc3c(nc(C4CC4)n3C)C2)n1` was tested, and the INHIBITION was -122%.
In the case of `O=C(NCCCN1CCOCC1)c1nc(-c2ccc3cc[nH]c3c2)no1`, the INHIBITION is reported as 20.5%.
Molecule `CC(C)(C)c1nccc(N2CCC(OCCN3CCCCC3)C2)n1` (stereo not given) has an INHIBITION of 62.5%.
`O=C(NCc1ccc2c(c1)CCCO2)c1ccc(C2CCNC2)cc1` (stereo not given) was tested, and the INHIBITION was -95.6%.
`CNC(=O)c1cn[nH]c1C1(C)CCCN(Cc2ccccc2OC)C1` (stereo not given) showed an INHIBITION of 31.1%.
For `Cc1cnc(NC(=O)c2csc(NCC(C)C)n2)s1`, the INHIBITION was -175%.
For `Cc1ocnc1C(=O)N1CCCC1c1ccc(C(=O)N2CCSCC2)s1` (stereo not given), the INHIBITION was -154%.
Molecule `COc1ccc(-c2cc(CNc3ncnc4c3CCNCC4)no2)cc1` has an INHIBITION of 16%.
For `CN(Cc1cccc(CCN)c1)Cc1cccc2ncccc12`, the INHIBITION was 60.4%.
In the case of `COc1ccc2c(c1)C(=O)NC1(CC2)CCN(Cc2ccc(F)cc2)C1` (stereo not given), the INHIBITION is reported as 66.7%.
Molecule `Cc1nc(C)n(CC2CCCN(CC(=O)Nc3ccncc3)C2)n1` (stereo not given) has an INHIBITION of 60.6%.
In the case of `Cc1ccc(CN(Cc2c[nH]cn2)C2CC(C)(C)NC(C)(C)C2)o1`, the INHIBITION is reported as -50.8%.
`COc1ccc2c(c1)OCC(CNC1CCc3nc(C)nn3C1)=C2` (stereo not given) gave an INHIBITION of -98%.
With `COc1ccccc1CCN1CCCC(CN(C)Cc2cc(C)n[nH]2)C1` (stereo not given) the INHIBITION was 55.5%.
Work on `COCC1c2c(cnn2C)CCN1C(=O)c1cscn1` (stereo not given) yielded an INHIBITION of -109%.
`CC(C(=O)N1CCc2sccc2C1)N1CCC(N2CCCC2)CC1` (stereo not given) showed an INHIBITION of 53%.
With `Cc1nn(C)cc1CN(C)C(=O)c1ccncc1` the INHIBITION was -130%.
In the case of `Cn1cc([C@@H]2CN(S(=O)(=O)c3ccccc3F)C[C@H]2N)c2ccncc21`, the INHIBITION is reported as 63.4%.
Work on `CC(C)Nc1nc(N2CCCC2)nc2c1CCN(S(C)(=O)=O)CC2` yielded an INHIBITION of 51.5%.
With `COc1cc(OC)cc(N2CCC(NCc3cc[nH]n3)C2)c1` (stereo not given) the INHIBITION was -39.5%.
`O=C1CC2(CCCCN2C(=O)Cc2ccccc2)CN1c1cccnc1` (stereo not given) was tested, and the INHIBITION was -37.3%.
In the case of `CN(C)c1cccc(C(=O)N2C[C@@H]3CC[C@H]2CN(C(=O)C2CCC2)C3)c1`, the INHIBITION is reported as -111%.
Work on `Cc1cc(N2CCCC(N(C)C)C2)n2nccc2n1` (stereo not given) yielded an INHIBITION of -65.1%.
With `c1coc(-c2noc(CN3CCCC(Cn4cncn4)C3)n2)c1` (stereo not given) the INHIBITION was -29%.
For `NC(=O)c1cc(C2CCCN(CCCOc3ccc(F)cc3)C2)n[nH]1` (stereo not given), the INHIBITION was -96.5%.
`CS(=O)(=O)N1CCCC1CS(=O)(=O)c1ccccc1` (stereo not given) gave an INHIBITION of -100%.
`CCC(Nc1nc(C)nc2onc(C)c12)c1nc(C)c(C)s1` (stereo not given) was tested, and the INHIBITION was -38.1%.
`Cn1cc(CNCCn2cccn2)c(-c2cccnc2)n1` showed an INHIBITION of -42%.
For `Cc1cc(C(=O)N2C[C@@H]3COC[C@]3(CN(C)C)C2)sc1C`, the INHIBITION was -113%.
Work on `Cn1cnc2c1C(COCc1ccccc1)N(Cc1ccncc1)CC2` (stereo not given) yielded an INHIBITION of 51.6%.
Molecule `CN1CCC(N(C)C[C@H]2CC[C@@H](Cc3cccc(O)c3)O2)CC1` has an INHIBITION of 57.5%.
`CCCc1nc2c(c(C)c(C)n2Cc2cccnc2)c(N)c1CC` showed an INHIBITION of 65%.
In the case of `COCC(=O)N1CCC2(CC1)COc1ccccc1S(=O)(=O)N(C)C2`, the INHIBITION is reported as -129%.
With `CN1CC2(CCN(CC3CC3)CC2)COc2ccccc2S1(=O)=O` the INHIBITION was 52.5%.
With `O=C(c1c[nH]c(=O)[nH]c1=O)N1CCCC(c2cnccn2)C1` (stereo not given) the INHIBITION was -173%.
`COc1ccc(NC(=O)CNc2ccc(Br)cc2F)cc1` was tested, and the INHIBITION was -68.8%.
Molecule `Cc1nn(C)c(N(C)C)c1CNCc1ccccc1CN(C)C` has an INHIBITION of 18.8%.
`CCCN1CCC(c2nc3ccc(-c4cccc(OC)c4)cn3n2)CC1` showed an INHIBITION of -23.2%.
For `Cc1cc(CN2CCC(CNS(=O)(=O)c3ccccc3Cl)CC2)c(C)o1`, the INHIBITION was 53.6%.
With `Cc1ncsc1CN1CC[C@H](O)[C@@H](n2cnc3c(N)ncnc32)CC1` the INHIBITION was -98.6%.
`Fc1cccc(-c2nccnc2C2CCCNC2)c1` (stereo not given) was tested, and the INHIBITION was 14.9%.
In the case of `Cc1[nH]c(=O)[nH]c(=O)c1CN1CCCC(CCc2ccccc2F)C1` (stereo not given), the INHIBITION is reported as -26.5%.
In the case of `Cc1ccc2nc(C3CCCN3Cc3csc(C)n3)[nH]c2c1` (stereo not given), the INHIBITION is reported as 65.7%.
Molecule `CN(CC1(O)CCCN(Cc2cccc(F)c2F)C1=O)C1CCCCC1` (stereo not given) has an INHIBITION of 65%.
`Cc1cccc(C(C(=O)N(C)Cc2ccco2)N(C)C)c1` (stereo not given) showed an INHIBITION of 66.7%.
`Cc1cn2nc(Sc3nnc(C(C)C)n3C)sc2n1` gave an INHIBITION of -104%.
Molecule `O=C(N[C@]12CC1CN(C(=O)c1ccco1)C2)c1cccc(F)c1` (stereo not given in full) has an INHIBITION of 27.4%.
With `Cc1nc(CN2CCC(c3nc4cc(Cl)ccc4o3)CC2)oc1C` the INHIBITION was -53.1%.
In the case of `Cc1cc(C(=O)N2CCC(N3CCNC3=O)CC2)nn1C(C)(C)C`, the INHIBITION is reported as -59.8%.
With `Cc1ccc(-n2cccn2)cc1S(=O)(=O)N1C[C@H]2CC[C@@H](C1)N(C)C2` the INHIBITION was 63.6%.
With `CS(=O)(=O)N1CC2(CCN(CC3CCCCC3)C2)Cc2ccccc21` (stereo not given) the INHIBITION was -36.9%.
For `CN1CCOC(CNC(=O)COc2ccc(F)cc2F)C1` (stereo not given), the INHIBITION was -69.6%.
With `COc1cc(N2CCC3(CCN(Cc4csc(C)n4)C3=O)C2)ncn1` (stereo not given) the INHIBITION was -8.45%.
With `O=C(NCC(c1cccs1)N1CCOCC1)c1ccc(F)cc1Cl` (stereo not given) the INHIBITION was -46.5%.
Molecule `COc1ccc(CCN(C)CCS(=O)(=O)c2ccc(Cl)cc2)cc1OC` has an INHIBITION of -7.75%.
Work on `CCC(CN1CCCCC1)NC(=O)C1(c2ccc(F)cc2)CC1` (stereo not given) yielded an INHIBITION of 70%.
Molecule `O=C(NCCn1ccnc1)N1CCCC1c1ccsc1` (stereo not given) has an INHIBITION of -159%.
